Screening data from PubChem BioAssay.
Hits are enriched below; roughly 2.2% of the tested compounds scored in any of these assays.
beta cell repl = inducers of beta-cell replication in MIN6 cells. MIN6 cells proliferation, ATPlite luminescence, 48 h; cells starved in 0.2% serum; 100% = growth in 10% serum. proliferation, % at 10 µM. 0.29% of 330,000 active. AID 2380;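 active means compounds whose signal lies at least 3.5 SD above the mean of all wells on their plate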
Cardio protect = myocardial damage modulation in H9c2 cells; protection from H2O2 cell death, % at 20 µM; 0.63% of 360,000 active; H9c2 cardiomyocytes, H2O2 injury protection, ATPLite, 2 h;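 active means compounds giving at least 50% protection of heart cells from peroxide-induced death in the single-dose screen, raw or plate-pattern-corrected value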
ABCB6 inh MLPCN = inhibitors of human ABC transporter ABCB6; K562-ABCB6 porphyrin accumulation, flow cytometry, 1 h; hits give low values; fluorescence ratio to DMSO, % at 10 µM; 0.19% of 360,000 active;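 active means fluorescence ratio to DMSO below 75%, the collection mean minus 3 SD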;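 further: signal is porphyrin accumulated inside mitochondria; lower ratio means ABCB6 inhibition with less porphyrin fluorescence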
Target sequence (Q9NP58 whole entry, looked up): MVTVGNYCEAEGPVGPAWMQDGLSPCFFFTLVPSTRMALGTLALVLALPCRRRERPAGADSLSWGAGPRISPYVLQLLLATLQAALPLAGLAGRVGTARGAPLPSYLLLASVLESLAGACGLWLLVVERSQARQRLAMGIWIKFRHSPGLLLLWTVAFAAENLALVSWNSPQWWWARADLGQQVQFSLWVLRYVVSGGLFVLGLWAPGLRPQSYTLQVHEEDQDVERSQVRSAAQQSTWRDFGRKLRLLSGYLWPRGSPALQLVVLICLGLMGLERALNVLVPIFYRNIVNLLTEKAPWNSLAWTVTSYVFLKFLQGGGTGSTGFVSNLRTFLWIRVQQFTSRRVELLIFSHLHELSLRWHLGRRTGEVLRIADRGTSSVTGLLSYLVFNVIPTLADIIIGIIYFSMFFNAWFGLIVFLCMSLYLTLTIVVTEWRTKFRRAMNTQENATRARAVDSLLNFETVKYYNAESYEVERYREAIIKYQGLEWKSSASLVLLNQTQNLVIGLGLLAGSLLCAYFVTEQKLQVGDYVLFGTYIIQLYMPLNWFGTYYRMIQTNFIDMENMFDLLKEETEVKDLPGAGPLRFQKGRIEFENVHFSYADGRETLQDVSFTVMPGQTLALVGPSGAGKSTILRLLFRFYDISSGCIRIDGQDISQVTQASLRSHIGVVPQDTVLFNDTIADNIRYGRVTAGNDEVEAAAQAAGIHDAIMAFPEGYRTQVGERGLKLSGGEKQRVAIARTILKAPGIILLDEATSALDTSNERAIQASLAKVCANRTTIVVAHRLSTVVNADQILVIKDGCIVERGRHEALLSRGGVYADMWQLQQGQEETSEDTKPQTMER
iPSC survival up = hiPSC single-cell survival enhancement; ATPlite luminescence; 100% = ROCK inhibitor wells, 0% = DMSO; survival enhancement, % at 20 µM; 0.044% of 360,000 active; in the data active means survival enhancement above about 18%;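 further: cells exposed to compounds for 16 hours before the ATP read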
Myeloid diff 2 = promotes myeloid progenitor differentiation. ER-HoxA9 myeloid progenitors, lysozyme-GFP differentiation, flow cytometry. 1% of 360,000 active. calls only at 10 µM;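 active means normalized GFP-positive differentiation at or above the plate's own cutoff, the solvent-only control mean plus 3 SD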;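 further: cells exposed to compound for four days before flow analysis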
Myeloid diff CP1 = compounds promoting myeloid differentiation; shares compounds with Myeloid diff 2; calls only; ER-HoxA9 myeloid progenitors, GFP/Mac1 double-positive flow; 2% of 2,300 active;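 active means share of green or green-and-red cells above 9 and 9% in run 1 or 4 and 3% in run 2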
GFP autofluor = flagged as fluorescent in myeloid differentiation counter-screen | shares compounds with Myeloid diff 2 | ER-HoxA9 myeloid progenitors, no estrogen, GFP autofluorescence flow cytometry; vehicle wells 0%, positive control 100% | fluorescence response, % (concentration not given with the values) | 7.4% of 2,300 active | AID 651707;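 active means over 5% cells positive for green fluorescent reporter, or over 2% positive for both it and APC stain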
Large screens that a line does not name were inactive (follow-up assays come after a bar, where shown).

O=C(Nc1nncs1)c1ccc(Br)c(S(=O)(=O)N2CCCC2)c1	none
Cc1nc2cc(-c3ccccc3)ccc2o1	none
O=C(COC(=O)COc1cccc2ccccc12)NCC(F)(F)F	none | Myeloid diff CP1 inactive | GFP autofluor inactive
CC(C)Cn1c(N)c(C(=O)COC(=O)c2cnccn2)c(=O)n(C)c1=O	Myeloid diff 2 active | Myeloid diff CP1 inactive | GFP autofluor inactive
O=C(NCC1CCCO1)c1cc2c(s1)CCC2 (configuration not stated)	none
CCN1CCN(CCCNC(=O)CS(=O)(=O)Cc2nc(-c3cccc(OC)c3)oc2C)CC1	none | Myeloid diff CP1 inactive | GFP autofluor inactive
COc1ccc(NC(=O)[C@@H]2CCCN2S(=O)(=O)c2ccc(Cl)cc2)cc1	none
CCN(C[C@H]1N[C@@](Cc2ccccc2)(C(=O)OC)[C@H]2C(=O)N(Cc3ccccc3)C(=O)[C@@H]12)S(=O)(=O)c1ccc(OC)cc1	none
Nc1nccc(NCCSCc2ccccc2)n1	Myeloid diff 2 active (no result: beta cell repl) | Myeloid diff CP1 inactive | GFP autofluor inactive
CC(C)CN(CC(C)C)C(=O)COc1ccccc1C(N)=O	none
Cc1cc(=O)n(CCCc2ccccc2)[nH]1	none
O=[N+]([O-])c1cccc(NC(=S)N2CCc3ccccc32)c1	none | Myeloid diff CP1 inactive | GFP autofluor inactive
c1ccc2oc(SCc3cn4ccsc4n3)nc2c1	none
CCOC(=O)c1ccc(N=c2sc(C(=O)OC)cc(=O)n2C2CC2)cc1	none | Myeloid diff CP1 inactive | GFP autofluor inactive
Oc1ccc(/C=N/N(c2ccccc2)c2ccccc2)cc1O	none
O=C1C2C3C=CC(C3)C2C(=O)N1c1n[nH]c(-c2ccccc2)n1 (configuration not stated)	none
CC(=O)c1ccc(NC(=S)N2c3ccccc3CC2C)cc1 (configuration not stated)	none
Cc1ccc(C(=O)Cc2ccccc2)c(O)c1	none (no result: beta cell repl)
O=C(NCc1ccco1)C(Cc1ccccc1)NS(=O)(=O)c1cccc2nsnc12 (configuration not stated)	none
CCc1cc2cc(C)ccc2nc1SCC(=O)N1CC(=O)Nc2ccccc21	none
O=[N+]([O-])c1ccc(/C=[N+](\[O-])[C@@H]2CCCC[C@@H]2/[N+]([O-])=C/c2ccc([N+](=O)[O-])o2)o1	Myeloid diff 2 active | Myeloid diff CP1 inactive | GFP autofluor inactive
CCN(C[C@H]1N[C@@](CC)(C(=O)OC)[C@H]2C(=O)N(Cc3ccccc3)C(=O)[C@@H]12)S(=O)(=O)c1ccc(OC)cc1	none | Myeloid diff CP1 inactive | GFP autofluor inactive
Cc1cccc(C(=O)N2CCCC(Nc3ccc(C)c(C)c3)C2)n1 (configuration not stated)	none
Cc1c(NC(=O)c2cc(-c3cccs3)nc3ccccc23)c(=O)n(-c2ccccc2)n1C	none
Cc1cccc(NC(=O)c2ccco2)c1C	none | Myeloid diff CP1 inactive | GFP autofluor inactive
CC(=O)c1ccc(C(=O)NC2CCCN(Cc3ccccc3F)C2)cc1 (configuration not stated)	none
CCN(C(=O)COc1cc(=O)n(CC)c2ccccc12)c1cc(Cl)ccc1OC	none | Myeloid diff CP1 inactive | GFP autofluor 17
Cc1cccc(CN(Nc2ccccc2)c2ccccc2)n1	none (no result: beta cell repl)
Cc1csc(SCC(=O)c2c(N)n(CC(C)C)c(=O)n(C)c2=O)n1	Myeloid diff 2 active | Myeloid diff CP1 inactive | GFP autofluor 51
O=c1cc(-c2ccc(O)c(O)c2)oc2cc(O[C@@H]3O[C@H](CO)[C@@H](O)[C@H](O)[C@H]3O)cc(O)c12	none
c1ccc(CNc2nc(-c3cccs3)nc3ccccc23)nc1	none | Myeloid diff CP1 inactive | GFP autofluor inactive
CCn1cc(C(=O)N2CCN(c3ccc([N+](=O)[O-])cc3)CC2)c(=O)c2ccc(C)nc21	Myeloid diff 2 active | Myeloid diff CP1 inactive | GFP autofluor inactive
COc1ccccc1CNC(=O)C(C)c1ccc([N+](=O)[O-])cc1 (configuration not stated)	none
O=S(=O)(NCc1cccs1)c1cccc2cccnc12	none
CCOc1ccc(NC(=O)CN2CCN(c3ccccc3C)CC2)cc1S(=O)(=O)N1CCCC1	none
COc1cc(C(=O)NNC(=O)c2cc(-c3ccccc3)n[nH]2)cc(OC)c1C	none | Myeloid diff CP1 inactive | GFP autofluor inactive
CC12CC(c3ccccc3O1)C(C(=O)NCc1ccccc1)C(=O)N2 (configuration not stated)	none
Cc1ccc(S(=O)(=O)N2C[C@H]3C(=O)C[C@@H](c4ccccc4)N(S(=O)(=O)c4ccc(C)cc4)[C@H]3C[C@H]2c2cccc(C)c2)cc1	Myeloid diff 2 active (no result: beta cell repl) | Myeloid diff CP1 inactive | GFP autofluor inactive
O=c1c(C=NCCCn2ccnc2)c(-c2ccccc2)[nH]n1-c1nc2ccccc2s1	none
O=S(=O)(Nc1nc2ccccc2nc1NCCO)c1cccc(Cl)c1	none | Myeloid diff CP1 inactive | GFP autofluor inactive
COc1ccc(CCNC(=O)c2ccn[nH]2)cc1OC	Myeloid diff 2 active | Myeloid diff CP1 inactive | GFP autofluor inactive
CCN(CC(=O)Nc1c(F)cccc1F)C(=O)CC1CCCCC1	none | Myeloid diff CP1 inactive | GFP autofluor inactive
COC(C(=O)Nc1ccc(F)c(F)c1)c1ccccc1 (configuration not stated)	none
O=C(NCC1CCCO1)c1cccc(Oc2c(Cl)cccc2[N+](=O)[O-])c1 (configuration not stated)	none
Oc1ccc(Br)cc1-c1ccnn1-c1ccccc1	Myeloid diff 2 active | Myeloid diff CP1 inactive | GFP autofluor inactive
CCN1CCN(Cc2ccc(NC(=O)c3ccc(C)c(NC(=O)c4nccn4C)c3)cc2C(F)(F)F)CC1	none
CCn1nc(C)c(CN2CCN(Cc3cccc(OC)c3)C(CCO)C2)c1C (configuration not stated)	none
CC(=O)c1ccc(N2CCN(C(=O)c3cc4c(s3)CCCC4)CC2)cc1	none
Cc1cc(C)n2ncc(C(=O)NCc3cccnc3)c2n1	Myeloid diff 2 active | Myeloid diff CP1 inactive | GFP autofluor inactive
COc1cc2cc(C(C)(C)O)oc(=O)c2cc1OC	none
CN(c1ccccc1)S(=O)(=O)c1cc(C(=O)OCC(N)=O)ccc1Cl	none
CC[n+]1c(C)cc(C)n1-c1ccccc1	none | Myeloid diff CP1 inactive | GFP autofluor inactive
Cc1onc(-c2c(Cl)cccc2Cl)c1C(=O)NCc1ccc(S(N)(=O)=O)cc1	none | Myeloid diff CP1 inactive | GFP autofluor inactive
COC(=O)CSc1ccc(S(=O)(=O)N2CCOCC2)cc1[N+](=O)[O-]	none
Cc1ccc(OCCOC(=O)c2cc(S(=O)(=O)N3CCCCC3)ccc2N2CCOCC2)cc1	Myeloid diff 2 active | Myeloid diff CP1 inactive | GFP autofluor inactive
